This is an account of results in PubChem BioAssay (NCATS).

Values joined by “and” are separate entries in the source; they are usually repeats but may differ in a detail not shown here. Equal entries are not always repeated. Results filed as inconclusive are left out. The source holds several records for some structures; these can differ, active in one and inactive in another. Active and inactive are the calls of the source. Calls come from the whole dose curve; as a rule, active = well fitted inhibition curve with a large enough effect; inconclusive = small, poorly fitted or top-dose-only effect; inactive = flat fitted curve, though single readings scatter.
% is set by controls: 0 for no effect and ±100 for the full control effect; potency is the fitted concentration of half-maximal effect.

The first experiment in a line: Drug repurposing screens with cells derived from glioblastoma tumor samples (AID 1345199). Note: nearly all actives have a fitted effect of over 40% in size. Particulars: GBM patient neurospheres viability, ATP luminescence, 48 h; at 108 µM (top of the series); tumour line B. Put shortly:
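Four patient lines of CD133+ GBM neurospheres were screened at several concentrations; hits were retested in those lines plus three slower-growing GBM lines, using 48-hour treatment and ATP-based viability.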
`COc1ccc(OC)c(CC(C)N)c1` (configuration not stated): the activity, negative = cell killing is -6.52% (inactive).
Same read-out and setting: then `COc1ccc2[nH]cc(CCN(C(C)C)C(C)C)c2c1`, with -6.42% (inactive).
Same read-out and setting: then `COc1cc(CC(C)N)c(OC)cc1Br` (configuration not stated), with -15.6% (inactive); and `COc1cc(C[C@@H](C)N)c(OC)cc1C`, with -21.2% (inactive).
Take `COc1cc(CC(C)N)cc2c1OCO2` (configuration not stated): the activity, negative = cell killing was -12.8% (inactive).
Consider `CCc1cc(OC)c(C[C@H](C)N)cc1OC`, for which the activity, negative = cell killing is -24.5% (inactive).

The same experiment, now with this note: GBM patient neurospheres viability, ATP luminescence, 48 h; at 108 µM (top of the series); tumour line D.
Turning to `COc1ccc(OC)c(CC(C)N)c1` (configuration not stated), the activity, negative = cell killing is -16.6% (inactive).
On the same count and under the same terms, then `COc1ccc2[nH]cc(CCN(C(C)C)C(C)C)c2c1`, with -9.85% (inactive); and `COc1cc(C[C@@H](C)N)c(OC)cc1C`, with -18.9% (inactive).
Regarding `CCc1cc(OC)c(C[C@H](C)N)cc1OC`, the activity, negative = cell killing was -14.6% (inactive).

Staying with this experiment, now noted: GBM patient neurospheres viability, ATP luminescence, 48 h; tumour line A.
`CCN(CC)Cc1nccn1-c1ccc([N+](=O)[O-])cc1C(=O)c1ccccc1Cl`: the Potency is 31.6 µM (active).
Take `O=C(CCCN1CCC(n2c(=O)[nH]c3ccccc32)CC1)c1ccc(F)cc1`: the Potency is 5.62 µM (active).
On the same count and under the same terms, then `C#C[C@]1(O)CC[C@H]2[C@@H]3CCC4=CC(=O)CCC4=C3C=C[C@@]21CC`, with 10 µM (active); and `Clc1ccc(C(OCCN2CCCCC2)c2ccccc2)cc1` (configuration not stated), with 3.55 µM (active).
Same read-out and setting: then `C=CC[C@]1(O)CC[C@H]2[C@@H]3CCC4=CC(=O)CCC4=C3C=C[C@@]21C`, with 17.8 µM (active); and `CCN(CC)CCOC(=O)C(C)(c1ccccc1)c1ccccc1`, with 10 µM (active).
The same measure, in the same setting: then `COc1ccc2[nH]cc(CCN(C(C)C)C(C)C)c2c1`, with 44.7 µM (active); and `COc1cc(CC(C)N)c(OC)cc1Br` (configuration not stated), with 35.5 µM (active) and 12.6 µM (active).
Regarding `C[C@]12CC[C@H](O)CC1=CC[C@@H]1[C@@H]2CC[C@]2(C)C(=O)CC[C@@H]12`, the Potency was 22.4 µM (active).
Consider `COc1cc(C[C@@H](C)N)c(OC)cc1C`, for which the Potency was 31.6 µM (active).
Same read-out and setting: then `C[C@]12Cc3nonc3C[C@@H]1CC[C@@H]1[C@@H]2CC[C@@]2(C)[C@H]1CC[C@]2(C)O`, with 12.6 µM (active); and `Clc1ccc(CO/N=C(\Cn2ccnc2)c2ccc(Cl)cc2Cl)c(Cl)c1`, with 2.82 µM (active); and `CN(C)C(=S)SSC(=S)N(C)C`, with 35.5 µM (active).
Still for that read-out and setting: then `COc1cc(CC(C)N)cc2c1OCO2` (configuration not stated), with 35.5 µM (active); and `C=CCOC(Cn1ccnc1)c1ccc(Cl)cc1Cl` (configuration not stated), with 20 µM (active).
On the same count and under the same terms, then `CN1C[C@@H](NS(=O)(=O)N(C)C)C[C@@H]2c3cccc4c3c(cn4C)C[C@H]21`, with 10 µM (active); and `CCc1cc(OC)c(C[C@H](C)N)cc1OC`, with 31.6 µM (active).
